Laboratory results taken from PubChem BioAssay AID720541 (National Center for Advancing Translational Sciences (NCATS), 2013).
Out of some 1,300 compounds screened, about 420 (32%) were called active. Roughly 32% stayed inconclusive and do not appear here. Calls come from the whole dose curve; as a rule, active = well fitted inhibition curve with a large enough effect; inconclusive = small, poorly fitted or top-dose-only effect; inactive = no such curve, though single readings can be large or run the other way. The list shows a part of the results. Entries that show only a call come without a potency.

molecular target: C-terminal-binding protein 1 (Homo sapiens) (UniProt Q13363); test: qHTS for Inhibitors of the Phosphatase Activity of Eya2: Carboxyl-terminal binding protein (CtBP) Counterscreen for Cherry-picked Compounds; conditions: purified protein-protein binding, AlphaScreen, 3 h; series mostly up to 46.1 µM; note: nearly all actives have a fitted effect of over 65% in size
Procedure, shortened: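 AlphaScreen using 25 nM GST-E1A with 25 nM CtBP-6xHIS; compounds at 2.5 nM–46 uM final, 2 h at room temperature, then donor/acceptor beads (20 ug/mL) for 1 h in the dark. Signal normalized to E1A peptide inhibitor (maximum inhibition) and DMSO.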
Potency is the fitted concentration of half-maximal effect.

| SMILES | Potency |
| --- | --- |
| COc1ccc(-c2ccc(SCc3cccnc3)nn2)cc1OC | 13.5 µM (active) |
| CC(=O)c1cccc(-c2cnc3c(NC=O)cc(-c4ccc(N(C)C)cc4)cn23)c1 | inactive |
| Cc1ccc(C(=O)N2CCN(c3ccc(NC(=S)NC(=O)c4cccs4)cc3)CC2)cc1 | inactive |
| O=C1NC(=O)/C(=C\c2ccccc2OCc2cccc([N+](=O)[O-])c2)N1 | inactive |
| O=C(CCCl)Nc1cccc2cccnc12 | 8.49 µM (active) |
| Cc1oc(-c2ccc(-c3ccccc3)cc2)nc1CN(C)C1CCOC1 (stereo not given) | inactive |
| Cc1c(C(=O)O)cccc1-c1ccc(/C=C2\SC(=O)NC2=O)o1 | inactive |
| CC1CCN(C(=O)Nc2ccc3nc(-c4ccco4)c(-c4ccco4)nc3c2)CC1 | 15.1 µM (active) |
| CCNc1ccc2noc3c2c1C(=O)c1ccccc1-3 | 7.57 µM (active) |
| COc1cc(N)c(Cl)cc1C(=O)N[C@H]1CCN(CCCOc2ccc(F)cc2)C[C@H]1OC | inactive |
| COc1ccc(C(=O)Nc2nnc(-c3ccccc3)o2)cc1OC | 19 µM (active) |
| O=c1c2ccccc2oc2nc3n(c(=O)c12)CCCS3 | 12 µM (active) |
| COc1cc(/C=C2\C(C)=C(C#N)c3nc(N)c(C#N)c(C)c32)ccc1OCC(=O)O | 8.49 µM (active) |
| O=C(Oc1ccc(C(=S)N2CCOCC2)cc1)c1ccccc1 | inactive |
| Cn1c(=O)c2c(ncn2CC(=O)Nc2cccc(S(=O)(=O)Nc3ccccc3F)c2)n(C)c1=O | 8.49 µM (active) |
| O=C1c2cccc3cccc(c23)C(=O)N1CCCN1CCN(c2ccc(F)cc2)CC1 | inactive |
| Clc1ccc(-c2ccc(CNCc3ccccn3)o2)cc1 | 12 µM (active) |
| Cc1cc(C)c2c(n1)sc1c(O)cc(=O)[nH]c12 | inactive |
| O=c1cc2oc3cc(O)c(O)cc3c(-c3ccccc3[N+](=O)[O-])c-2cc1O | 9.53 µM (active) |
| O=C(OCC(=O)c1ccc(Cl)cc1Cl)c1ccccn1 | 12 µM (active) |
| CCn1cc(C(=O)N[C@@H](C)C(=O)NCCCn2ccnc2)c(=O)c2cc3c(cc21)OCO3 | inactive |
| O=c1nc(-c2ccccc2)c2cc(Cl)ccc2[nH]1 | 13.5 µM (active) |
| COC(=O)c1ccc(OC(=O)c2cccnc2)cc1 | inactive |
| CN(C)C(CNC(=O)c1ccc2c(c1)S(=O)(=O)c1ccccc1C2=O)c1ccco1 (stereo not given) | inactive |

| SMILES | Potency |
| --- | --- |
| CC(C)n1ncc2c(C(=O)N3CCN(Cc4ccc(Br)s4)CC3)cc(C3CC3)nc21 | inactive |
| CCC(=O)Nc1ccc(C(=O)COC(=O)c2nc3nccc(C)n3n2)cc1 | inactive |
| O=C(c1cccs1)N1CCC(c2nc3c(nnn3Cc3cccc(Cl)c3)c(=O)[nH]2)CC1 | 12 µM (active) |
| CN(C)CCNc1ccc2ncn3c4ccc(O)cc4c(=O)c1c23 | 1.9 µM (active) |
| O=S(=O)(Nc1nnc(-c2ccccc2)s1)c1ccc(Cl)cc1 | 16.9 µM (active) |
| Cc1nc(NC(=O)c2ccccc2)sc1-c1cc(C(=O)O)nn1Cc1ccccc1 | inactive |
| COc1ccccc1NC(=O)NCCN1CCN(C(=O)Nc2ccccc2OC)CC1 | inactive |
| CCn1c(C)cc(/C=C2/SC(=O)N(C(C)C(=O)OC)C2=O)c1C (stereo not given) | inactive |
| COc1ccc(C2NC(C(=O)O)Cc3c2[nH]c2ccccc32)cc1CN1CCN(c2ccc(F)cc2)CC1 (stereo not given) | inactive |
| CC(=O)NC(c1ccc(Cl)cc1)c1ccc2cccnc2c1O (stereo not given) | 1.9 µM (active) |
| O=C(O)CSCc1nc2cccnc2n1C1CCCCC1 | inactive |
| COCCNC(=O)c1cccc(OC2CCN(Cc3ccc(F)cc3OC)CC2)c1 | inactive |
| CC(=O)Nc1ccc(NC(=O)COc2ncnc3ccccc23)cc1 | inactive |
| COc1ccc(-c2cn(Cc3ccc4c(c3)C(=O)c3ccccc3C4=O)nn2)cc1 | inactive |
| Cc1nc([N+](=O)[O-])cn1CC(O)c1ccc2c(c1)OCO2 (stereo not given) | inactive |
| CCC(C)Nc1ccc(NC(C)CC)cc1 (stereo not given) | 0.0849 µM (active) |
| Cc1ccccc1-c1cnc(C(O)c2c(C)cccc2C)[nH]1 (stereo not given) | inactive |
| CCc1ccc2[nH]c3nc(SCC(=O)NCC4CCCO4)nnc3c2c1 (stereo not given) | 4.78 µM (active) |
| COc1cc(CNCc2ccccn2)ccc1OCC(=O)NC1CCCCC1 | inactive |
| O=c1cc(-c2ccccc2Cl)oc2c(NS(=O)(=O)c3ccccc3OC(F)(F)F)ccc(O)c12 | inactive |
| COC(=O)c1c(C)[nH]c(C(=O)C(C)OC(=O)C2CC(=O)N(c3ccc(C)cc3)C2)c1C (stereo not given) | inactive |
| COc1ccc(NC(=O)c2cc(-c3ccco3)nc3ccccc23)cn1 | inactive |
| COc1ccc(-c2c(N)cnc(C(=O)O)c2C)c(OCc2ccccc2)c1OC | 12 µM (active) |
| COc1cc(OC)c(OC)cc1/C=C1\CC(C)C/C(=C\c2cc(OC)c(OC)cc2OC)C1=O (stereo not given) | inactive |

| SMILES | Potency |
| --- | --- |
| O=C(O)c1ccccc1-c1ccccc1C(=O)Nc1ccc2oc(=O)c3ccccc3c2c1 | 12 µM (active) |
| COc1ccc(Cl)cc1NC(=O)CCCn1c(=O)c2cccn2c2cccnc21 | inactive |
| O=c1cc(Nc2ccc3c(c2)OCO3)[nH]c(=O)n1-c1ccc(Br)cc1 | inactive |
| Cc1cc(C)n2nc(SCCOc3ccccc3F)nc2n1 | 12 µM (active) |
| COC(=O)c1sc2cc(C(F)(F)F)cnc2c1-c1cccnc1 | inactive |
| FC(F)(F)c1ccc(CN2C[C@@H]3C(c4ccc(Cl)nc4)C4(c5cccnc5)CC3(C4)[C@H]2c2ccccc2)cc1 (stereo not given in full) | inactive |
| COc1ccc(OC)c(Nc2nc(-c3sc(N)nc3C)cs2)c1 | 8.49 µM (active) |
| CSc1nnc2c(n1)OC(C)=Nc1ccccc1-2 | 12 µM (active) |
| O=C(O)c1ccc2c(c1)C(=O)N(c1ccc(/C=C/C(=O)c3ccccc3)cc1)C2=O | inactive |
| NC(N)=Nc1nc2cc([N+](=O)[O-])ccc2o1 | inactive |
| COc1ccc(C(=O)Nc2ccc3nc(C)sc3c2)cc1S(=O)(=O)N1CCOCC1 | 21.3 µM (active) |
| COc1ccccc1N1CCN(C(=O)c2ccc(-c3nc4ccccc4s3)o2)CC1 | inactive |
| Nc1nc2nn(-c3ccccc3)nc2c(=O)[nH]1 | 6.01 µM (active) |
| CCc1cnc2ccccc2c1/C=C/c1ccc(N(C)C)cc1 | 10.7 µM (active) |
| COc1ccc(N)cc1-n1c(C)ccc1C | inactive |
| Cc1cc(Nc2ccc([N+](=O)[O-])cc2)c2ccccc2n1 | inactive |
| Cc1ccc(-c2csc(NC(=O)c3ccccc3F)c2C(=O)O)cc1 | 9.53 µM (active) |
| Cc1cc(=O)n2nc(N3CCCC(C(=O)Nc4ccc(C)c(C)c4)C3)sc2n1 (stereo not given) | inactive |
| O=C(Nc1ccc(F)cc1)c1nc[nH]c1C(=O)O | 7.57 µM (active) |
| COc1ccc(C(=O)Nc2nc(-c3ccccn3)cs2)cc1S(=O)(=O)N1CCOCC1 | 1.51 µM (active) |
| Cc1[nH]n(-c2cccc3ccccc23)c(=O)c1C=Nc1ccc2[nH]c(=O)[nH]c2c1 | 7.57 µM (active) |
| CN(C)c1ccc(/C=C2\C=Cc3ccccc32)c(Cl)c1 | 8.49 µM (active) |
| Nc1ccc2c(c1)C(=O)c1cc(N)c(Cl)cc1-2 | inactive |
| CCOc1ccccc1O[C@H](c1ccccc1)[C@H]1CNCCO1 | inactive |

| SMILES | Potency |
| --- | --- |
| O=S(=O)(Nc1cccc(-c2cn3cccnc3n2)c1)c1ccc(F)cc1 | 15.1 µM (active) |
| N#Cc1c(N)n(-c2ccc(C(=O)O)cc2)c2nc3ccccc3nc12 | 12 µM (active) |
| CCCCc1cc(=O)oc2cc(OCC(=O)N3CCC(C(=O)O)(c4ccccc4)CC3)ccc12 | inactive |
| O=C(Nc1ccc(-c2nc3cccnc3s2)cc1)C1CCCO1 (stereo not given) | inactive |
| O=C(C1CCN(c2nnc(-n3cccc3)s2)CC1)N1CCOCC1 | inactive |
| COc1ccccc1-c1noc2c1C(=O)N(Cc1cn(-c3ccc(Cl)cc3)nn1)CC2 | inactive |
| COc1ccc(OC)c(NC(=O)CSc2nc(-c3ccccc3)cc(=O)[nH]2)c1 | inactive |
| CC(C)[C@H](NC(=O)c1ccccc1)C(=O)NC1CCCCCCC1 | inactive |
| COc1ccc(Cc2nc3c4c(ncn3n2)Oc2ccc3ccccc3c2C4c2ccc(OC)c(OC)c2)cc1 (stereo not given) | inactive |
| CN(C)C1=C2C=CC=CC2/C(=C2/C=Cc3ccccc32)C=C1 (stereo not given) | 15.1 µM (active) |
| O=C(NCc1ccco1)C1CC2CCC1C2 (stereo not given) | inactive |
| COc1ccc(CNC(=O)C2CCN(S(=O)(=O)c3ccc4nc5c(c(C(=O)O)c4c3)CCCC5)CC2)cc1 | 12 µM (active) |
| CCC(=O)Nc1ccc(-c2nnc(SCc3ccccc3)n2C)cc1 | inactive |
| COc1ccccc1OCc1ccc(C(=O)Nc2cc(OC)c(OC)c(OC)c2)o1 | inactive |
| CCN(CC)c1ccc(/C=N/N2CCN(Cc3ccccc3Cl)CC2)cc1 | 8.49 µM (active) |
| CCOc1cc(/C=C2\C(=N)N3N=C(CC)SC3=NC2=O)ccc1OCCOc1ccc(NC(C)=O)cc1 | 3.79 µM (active) |
| CSc1cccc(NC(=O)CCCOc2cc(=O)n(C)c3ccccc23)c1 | inactive |
| COc1cc(C2C(C#N)=C(N)Oc3n[nH]c(C)c32)ccc1OC(=O)c1ccccc1 (stereo not given) | 8.49 µM (active) |
| CC1=CC(C)(C)n2c(O)c(C3=NC(=S)NC3=O)c3cc(OC(=O)c4cccc5ccccc45)cc1c32 | inactive |
| Fc1cccc(Cc2c(-c3ccco3)nc3ccc(Br)cn23)c1 | inactive |
| Cn1c(=O)cc2c3c(c(N4CCCCC4)ccc31)C(=O)c1ccccc1-2 | 3.79 µM (active) |
| COc1ccc(Nc2nnc(-c3ccc(C(N)=O)cc3)c3ccccc23)cc1 | 4.78 µM (active) |
| CCOc1ccc(NC(=O)C2CC(=O)N(CCc3ccc(OC)c(OC)c3)C2)cc1OCC (stereo not given) | 19 µM (active) |
